Measured values: the supplement of paper PMC10849652
The full data set covers some 7,900 targets. This sample favours those with a hit. About 0.6% of all pairs of compound and target were hits. A number with no mark means an inactive call.

Legend:
Experiment in all cases: log2 fold change, soluble protein after heating vs DMSO (PISA); higher = thermal stabilisation; K562 cells, 10 uM, 30 min; active = over 0.2 and 3.5 SD of the protein, either way, in both replicates (recomputed)
bafetinib = compound: Cc1ccc(NC(=O)c2ccc(CN3CC[C@H](N(C)C)C3)c(C(F)(F)F)c2)cc1Nc1nccc(-c2cncnc2)n1 [bafetinib]
Summary of the method: (§1)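 K562 cells at 2×10^6 cells/mL were treated for 30 min with 10 μM compound, and aliquots were heated for 3 min over 48°C-58°C before pooling. Extraction used PBS with 0.5% NP-40 at 4°C, and soluble protein was the supernatant after 21,000xg for 90 min, measured by TMTpro 16plex LC-MS/MS with channel sums equalised. Thermal stability values, relative to control samples and from duplicates, are log2 fold changes.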

[1] = compound: Cc1cccc(CC(=O)N2CCc3c2ccc(-c2cn(C)c4ncnc(N)c24)c3F)n1
Summary of the method: as §1

nilotinib = compound: Cc1cn(-c2cc(NC(=O)c3ccc(C)c(Nc4nccc(-c5cccnc5)n4)c3)cc(C(F)(F)F)c2)cn1 [nilotinib]
Summary of the method: as §1

[2] = compound: Cc1nc(Nc2n[nH]c3c2CN(C(=O)N[C@H](CN(C)C)c2ccccc2)C3(C)C)c2sccc2n1
Summary of the method: as §1

dasatinib = compound: Cc1nc(Nc2ncc(C(=O)Nc3c(C)cccc3Cl)s2)cc(N2CCN(CCO)CC2)n1 [dasatinib]
Summary of the method: as §1

[3] = compound: Cc1ncc(-c2ccnc(Nc3ccc(S(C)(=O)=O)cc3)n2)n1C(C)C
Summary of the method: as §1

[4] = compound: Cn1cc(-c2ccc3c(c2)CCN3C(=O)Cc2cccc(C(F)(F)F)c2)c2c(N)ncnc21
Summary of the method: as §1

[5] = compound: Cn1cc(-c2ccc3nnc(C(F)(F)c4ccc5ncccc5c4)n3n2)cn1
Summary of the method: as §1

tipifarnib = compound: Cn1cncc1[C@@](N)(c1ccc(Cl)cc1)c1ccc2c(c1)c(-c1cccc(Cl)c1)cc(=O)n2C [tipifarnib]
Summary of the method: as §1

mubritinib = compound: FC(F)(F)c1ccc(/C=C/c2nc(COc3ccc(CCCCn4ccnn4)cc3)co2)cc1 [mubritinib]
Summary of the method: as §1

[6] = compound: NC(=O)Nc1cc(-c2cccc(F)c2)sc1C(=O)N[C@H]1CCCNC1
Summary of the method: as §1

[7] = compound: NC(=O)c1cnc(N[C@@H]2CCCC[C@@H]2N)nc1Nc1cccc(-n2nccn2)c1
Summary of the method: as §1

[8] = compound: NC1(c2ccc(-c3nc4ccn5c(=O)[nH]nc5c4cc3-c3ccccc3)cc2)CCC1
Summary of the method: as §1

[9] = compound: NCC(=O)Nc1ccc(-n2nc(C(F)(F)F)cc2-c2ccc3c(ccc4ccccc43)c2)cc1
Summary of the method: as §1

entinostat = compound: Nc1ccccc1NC(=O)c1ccc(CNC(=O)OCc2cccnc2)cc1 [entinostat]
Summary of the method: as §1

vorinostat = compound: O=C(CCCCCCC(=O)Nc1ccccc1)NO [vorinostat]
Summary of the method: as §1

citarinostat = compound: O=C(CCCCCCNC(=O)c1cnc(N(c2ccccc2)c2ccccc2Cl)nc1)NO [citarinostat]
Summary of the method: as §1

silmitasertib = compound: O=C(O)c1ccc2c(c1)nc(Nc1cccc(Cl)c1)c1ccncc12 [silmitasertib]
Summary of the method: as §1

[10] = compound: O=C1NC(=O)C(c2cnc3ccccn23)=C1c1cn2c3c(cc(F)cc13)CN(C(=O)N1CCCCC1)CC2
Summary of the method: as §1

[11] = compound: c1cc(OCCN2CCCCC2)cc(-c2n[nH]c3ccc(-c4nnc[nH]4)cc23)c1
Summary of the method: as §1

Chain of UniProt P10620 (P10620 whole entry, looked up): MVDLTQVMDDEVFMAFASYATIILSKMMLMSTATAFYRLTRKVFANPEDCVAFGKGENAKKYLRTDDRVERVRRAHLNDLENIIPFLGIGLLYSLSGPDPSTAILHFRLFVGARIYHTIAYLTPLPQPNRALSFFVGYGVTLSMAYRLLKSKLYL
Chain of UniProt P23276 (P23276 whole entry, looked up): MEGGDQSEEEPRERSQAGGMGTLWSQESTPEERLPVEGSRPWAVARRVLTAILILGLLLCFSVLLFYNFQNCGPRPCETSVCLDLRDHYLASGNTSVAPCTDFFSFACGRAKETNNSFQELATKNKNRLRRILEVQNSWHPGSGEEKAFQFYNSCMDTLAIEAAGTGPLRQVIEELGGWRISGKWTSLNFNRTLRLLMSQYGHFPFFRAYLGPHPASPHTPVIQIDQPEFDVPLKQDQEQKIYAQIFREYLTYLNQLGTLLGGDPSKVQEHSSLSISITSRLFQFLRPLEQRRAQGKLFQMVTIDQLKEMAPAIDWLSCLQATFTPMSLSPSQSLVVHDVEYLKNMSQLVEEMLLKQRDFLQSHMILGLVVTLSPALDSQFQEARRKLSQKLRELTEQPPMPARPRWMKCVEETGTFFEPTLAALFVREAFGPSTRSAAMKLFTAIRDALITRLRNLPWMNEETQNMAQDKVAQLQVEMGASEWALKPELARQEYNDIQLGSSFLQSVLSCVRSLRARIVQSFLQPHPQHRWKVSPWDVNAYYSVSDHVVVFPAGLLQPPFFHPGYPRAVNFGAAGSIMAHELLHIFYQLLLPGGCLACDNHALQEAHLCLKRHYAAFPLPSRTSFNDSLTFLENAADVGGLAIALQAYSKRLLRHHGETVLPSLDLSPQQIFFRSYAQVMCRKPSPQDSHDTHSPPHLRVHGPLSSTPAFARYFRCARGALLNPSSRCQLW
Chain of UniProt Q9NQ29 (Q9NQ29 whole entry, looked up): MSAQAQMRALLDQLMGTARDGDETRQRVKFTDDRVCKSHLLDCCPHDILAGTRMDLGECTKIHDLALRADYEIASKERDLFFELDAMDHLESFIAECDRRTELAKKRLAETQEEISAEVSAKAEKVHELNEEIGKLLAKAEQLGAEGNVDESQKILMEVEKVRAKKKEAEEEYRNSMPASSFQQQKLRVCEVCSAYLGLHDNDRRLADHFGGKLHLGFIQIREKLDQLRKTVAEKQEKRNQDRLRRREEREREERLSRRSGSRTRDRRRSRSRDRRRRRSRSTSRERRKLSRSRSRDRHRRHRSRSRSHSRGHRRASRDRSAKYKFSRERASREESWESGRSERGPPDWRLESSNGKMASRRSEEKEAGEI
Chain of UniProt Q9BQK8 (Q9BQK8 whole entry, looked up): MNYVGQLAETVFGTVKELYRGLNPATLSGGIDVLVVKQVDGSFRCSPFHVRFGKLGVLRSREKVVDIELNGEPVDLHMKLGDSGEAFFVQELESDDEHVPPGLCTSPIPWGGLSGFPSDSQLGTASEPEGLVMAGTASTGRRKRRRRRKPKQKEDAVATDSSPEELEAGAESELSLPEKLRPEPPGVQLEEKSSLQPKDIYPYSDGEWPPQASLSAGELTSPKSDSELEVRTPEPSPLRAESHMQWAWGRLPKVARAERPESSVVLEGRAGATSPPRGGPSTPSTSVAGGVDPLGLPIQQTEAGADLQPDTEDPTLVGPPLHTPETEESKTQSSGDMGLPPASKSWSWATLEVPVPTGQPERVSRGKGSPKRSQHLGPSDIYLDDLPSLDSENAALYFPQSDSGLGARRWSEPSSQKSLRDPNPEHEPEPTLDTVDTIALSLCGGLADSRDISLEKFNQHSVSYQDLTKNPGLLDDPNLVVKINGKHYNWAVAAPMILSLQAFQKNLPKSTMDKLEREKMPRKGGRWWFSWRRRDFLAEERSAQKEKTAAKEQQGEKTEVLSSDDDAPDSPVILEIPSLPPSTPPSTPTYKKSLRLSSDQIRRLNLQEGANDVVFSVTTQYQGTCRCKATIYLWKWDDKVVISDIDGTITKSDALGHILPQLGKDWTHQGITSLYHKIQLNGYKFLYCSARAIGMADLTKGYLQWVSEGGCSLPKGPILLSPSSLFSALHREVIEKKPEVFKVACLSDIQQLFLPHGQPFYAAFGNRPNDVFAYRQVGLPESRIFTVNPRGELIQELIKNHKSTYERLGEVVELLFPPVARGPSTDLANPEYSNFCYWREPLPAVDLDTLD
Chain of UniProt Q07666 (Q07666 whole entry, looked up): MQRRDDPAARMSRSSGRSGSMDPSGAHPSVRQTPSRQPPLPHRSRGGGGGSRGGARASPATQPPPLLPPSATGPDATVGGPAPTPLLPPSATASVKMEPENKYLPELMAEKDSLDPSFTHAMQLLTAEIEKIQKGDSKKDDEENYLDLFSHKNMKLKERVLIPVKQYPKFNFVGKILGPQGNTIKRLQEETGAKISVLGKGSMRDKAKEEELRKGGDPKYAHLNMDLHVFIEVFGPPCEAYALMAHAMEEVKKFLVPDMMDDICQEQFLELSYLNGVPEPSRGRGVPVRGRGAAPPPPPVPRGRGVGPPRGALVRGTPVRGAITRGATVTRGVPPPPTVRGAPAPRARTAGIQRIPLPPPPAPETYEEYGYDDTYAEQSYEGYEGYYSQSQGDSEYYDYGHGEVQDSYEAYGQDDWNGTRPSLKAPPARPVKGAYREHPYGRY
Chain of UniProt Q13123 (Q13123 whole entry, looked up): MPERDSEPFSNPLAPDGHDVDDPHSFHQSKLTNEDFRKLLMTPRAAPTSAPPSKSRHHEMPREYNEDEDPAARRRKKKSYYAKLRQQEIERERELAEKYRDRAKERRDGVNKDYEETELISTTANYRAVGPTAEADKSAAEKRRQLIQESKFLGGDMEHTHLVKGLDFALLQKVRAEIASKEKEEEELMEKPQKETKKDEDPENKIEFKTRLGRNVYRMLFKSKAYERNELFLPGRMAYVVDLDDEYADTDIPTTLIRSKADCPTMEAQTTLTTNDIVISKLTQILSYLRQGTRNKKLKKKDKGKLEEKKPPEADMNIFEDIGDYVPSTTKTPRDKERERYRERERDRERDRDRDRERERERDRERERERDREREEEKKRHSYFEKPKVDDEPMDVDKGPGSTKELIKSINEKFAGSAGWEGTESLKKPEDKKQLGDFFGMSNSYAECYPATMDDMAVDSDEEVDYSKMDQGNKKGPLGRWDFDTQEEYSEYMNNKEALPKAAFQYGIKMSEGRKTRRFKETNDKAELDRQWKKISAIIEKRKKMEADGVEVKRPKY
Chain of UniProt Q6P1A2 (Q6P1A2 whole entry, looked up): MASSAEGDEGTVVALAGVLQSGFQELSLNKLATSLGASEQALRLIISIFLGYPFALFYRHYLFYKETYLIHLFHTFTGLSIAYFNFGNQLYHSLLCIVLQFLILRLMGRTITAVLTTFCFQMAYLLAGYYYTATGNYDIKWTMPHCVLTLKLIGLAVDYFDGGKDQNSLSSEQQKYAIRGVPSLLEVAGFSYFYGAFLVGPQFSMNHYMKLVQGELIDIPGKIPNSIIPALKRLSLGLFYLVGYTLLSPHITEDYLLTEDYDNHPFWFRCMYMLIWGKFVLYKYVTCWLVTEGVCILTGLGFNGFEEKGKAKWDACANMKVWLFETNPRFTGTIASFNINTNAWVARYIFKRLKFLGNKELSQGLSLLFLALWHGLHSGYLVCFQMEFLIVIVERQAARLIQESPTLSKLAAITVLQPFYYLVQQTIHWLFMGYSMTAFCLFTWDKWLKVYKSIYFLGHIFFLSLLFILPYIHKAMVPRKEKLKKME

| Target | log2 fold change (bafetinib) | log2 fold change [1] | log2 fold change (nilotinib) | log2 fold change [2] | log2 fold change (dasatinib) | log2 fold change [3] | log2 fold change [4] | log2 fold change [5] | log2 fold change (tipifarnib) | log2 fold change (mubritinib) | log2 fold change [6] | log2 fold change [7] | log2 fold change [8] | log2 fold change [9] | log2 fold change (entinostat) | log2 fold change (vorinostat) | log2 fold change (citarinostat) | log2 fold change (silmitasertib) | log2 fold change [10] | log2 fold change [11] |
| --- | --- | --- | --- | --- | --- | --- | --- | --- | --- | --- | --- | --- | --- | --- | --- | --- | --- | --- | --- | --- |
| KHDRBS1 (UniProt Q07666) | 0.041 | 0.007 | 0.035 | 0.02 | 0.012 | 0.07 | 0.025 | -0.024 | 0.017 | 0.021 | -0.013 | -0.038 | -0.009 | -0.034 | -0.025 | 0.037 | 0.099 | 0.018 | 0.039 | -0.064 |
| IK (UniProt Q13123) | 0.013 | -0.01 | -0.062 | -0.067 | -0.025 | 0.037 | -0.007 | -0.109 | 0.003 | -0.067 | -0.016 | 0.119 | 0.06 | -0.08 | 0.008 | 0.026 | -0.235 | 0.132 | 0.017 | -0.078 |
| LPCAT3 (UniProt Q6P1A2) | 0.108 | 0.063 | 0.044 | 0 | 0.051 | 0.363 (active) | 0.153 | -0.015 | -0.216 | 0.034 | -0.074 | -0.105 | -0.185 | -0.229 | 0.044 | 0.024 | 0.087 | 0.05 | -0.091 | 0.072 |
| MGST1 (UniProt P10620) | -0.001 | -0.053 | -0.006 | 0.078 | 0.084 | -0.039 | -0.013 | 0.014 | 0.131 | -0.005 | -0.025 | -0.024 | -0.035 | 0.163 | 0.031 | 0.027 | -0.065 | 0.036 | -0.086 | 0.122 |
| KEL (UniProt P23276) | -0.027 | -0.002 | 0.017 | -0.032 | -0.019 | 0.004 | 0.083 | 0.003 | 0.031 | -0.591 (active) | -0.004 | 0.088 | -0.215 | 0.017 | -0.022 | 0.03 | 0.019 | 0.108 | 0.115 | -0.001 |
| LPIN3 isoform 2 (UniProt Q9BQK8) | 0.006 | 0.024 | -0.005 | -0.051 | -0.128 | 0.038 | 0.06 | 0.002 | 0.008 | 0.089 | 0.014 | -0.027 | -0.044 | 0.041 | -0.006 | 0.011 | 0.001 | -0.116 | -0.054 | -0.142 |
| LRPPRC (UniProt P42704) | -0.053 | 0.117 | -0.14 | -0.721 | -0.732 | 0.016 | 0.236 | 0.24 | -0.656 | -0.161 | -0.249 | -0.291 | -0.676 | -0.272 | 0.479 | 0.289 | 0.203 | 0.033 | -0.383 | -0.128 |
| LUC7L (UniProt Q9NQ29) | 0.057 | -0.046 | 0.049 | -1.71 (active) | 0.062 | 0.109 | -0.095 | -0.054 | 0.049 | -0.099 | -0.061 | 0.011 | 0.17 | -0.043 | -0.01 | -0.058 | -0.052 | -0.006 | 0.133 | -0.095 |
